From PubChem BioAssay
Compounds with a hit are over-represented: about 32% of the library has one in this group of screens.
CYP2C9 activ – CYP2C9 (human) activation | recombinant CYP2C9, luciferin-H conversion, luminescence; stronger effect = higher value; factor 1 = untreated enzyme, 0 = blocked | activation factor at 5 µM | 96,000 tested, 1.4% active;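 active = activation factor of 2 or more for CYP2C9 at a 5 µM dose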
Target sequence (P11712 whole entry, looked up): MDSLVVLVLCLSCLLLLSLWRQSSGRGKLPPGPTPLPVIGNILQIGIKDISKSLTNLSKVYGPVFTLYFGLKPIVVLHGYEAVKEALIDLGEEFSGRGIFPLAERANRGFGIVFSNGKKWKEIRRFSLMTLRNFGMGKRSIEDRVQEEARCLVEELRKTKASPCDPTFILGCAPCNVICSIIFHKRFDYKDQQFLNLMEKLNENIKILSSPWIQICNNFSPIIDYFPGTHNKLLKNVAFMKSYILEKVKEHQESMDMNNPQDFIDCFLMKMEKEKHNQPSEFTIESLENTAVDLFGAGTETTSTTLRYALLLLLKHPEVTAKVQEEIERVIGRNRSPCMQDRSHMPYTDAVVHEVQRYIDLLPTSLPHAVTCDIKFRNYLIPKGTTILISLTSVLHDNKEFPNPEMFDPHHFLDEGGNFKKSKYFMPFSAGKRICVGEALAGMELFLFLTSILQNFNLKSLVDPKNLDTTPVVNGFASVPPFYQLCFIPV
CYP2C19 activ – cytochrome P450 2C19 (human) activation | P33261 | recombinant CYP2C19, luciferin-H EGE luminescence; stronger effect = higher value; 0 = fully inhibited enzyme, 1 = untreated enzyme | activation factor at 5 µM | 96,000 tested, under 10 active | AID 1025;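 active = activation factor of at least 2 at 5 µM in the primary screen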
CYP2C19 inh – blocks human cytochrome P450 2C19; P33261; CYP2C19 Supersomes, luciferin-H EGE luminescence, 30 min; inhibition, % at 5 µM; 96,000 tested, 21% active; AID 778;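 active = CYP2C19 inhibition above a set limit at 5 µM in the primary screen, cut at about 50% in these data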
PostGolgi yeast – growth inhibition of a yeast mutant, post-Golgi transport screen. inhibition, % at 10 µM. post-Golgi transport phenotypic cell assay. 98,000 tested, 0.9% active;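 note: yeast cells grown in 1536-well plates; yeast grown about 18 h at 30C before absorbance read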
PostGolgi ctrl – inhibits growth of the yeast control strain | efflux-deficient yeast background strain, growth absorbance A615, 16 h | inhibition, % at 10 µM | 98,000 tested, 5% active | AID 738
CYP2C9 inh – inhibitors of human CYP2C9 | AID 777 | 96,000 tested, 20% active | CYP2C9 Supersomes, luciferin-H conversion, luminescence | inhibition, % at 5 µM;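 active = blocking of liver enzyme CYP2C9 beyond about 50% at 5 µM, limit read from the data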
Large screens that a line does not name were inactive. Cut-off read from the data, not from the text of the source, unless noted: active = inhibition above about 30%; inactive = the rest.

O=C(N/N=C/c1cccc(Cl)c1Cl)Nc1ccccc1	PostGolgi ctrl 36 (no result: CYP2C9 activ, CYP2C19 activ, CYP2C19 inh, CYP2C9 inh)
OCCN(CCO)CC(O)COCCC12CC3CC(CC(C3)C1)C2 (stereo unspecified)	none
CC1=CC2=NC(=O)CC(C)(C(=O)N(CC(=O)NC(C)(C)C)Cc3cccs3)N2C=C1 (stereo unspecified)	none
O=S(=O)(Nc1ccc(-c2nc3cccnc3s2)cc1)c1cccs1	CYP2C9 inh 83
Nn1cnnc1SC1CCCCC1NS(=O)(=O)c1ccccc1 (stereo unspecified)	CYP2C19 inh 81
Cc1nnc2ccc(N3CCN(C(=O)c4ccccc4)CC3)nn12	none
CCOc1ccc(C(=O)NCC(=O)OC(C)C(=O)NCc2ccco2)cc1OCC (stereo unspecified)	none
Cc1csc(OCc2ccc(C#N)cc2)n1	CYP2C19 inh 93
CCn1c(SCC(=O)N2CCN(c3ccccc3)CC2)nnc1-c1ccoc1C	none
CC12CCC(C(=O)N(NC(=O)c3cc(Cl)ccc3O)C1=O)C2(C)C (stereo unspecified)	none
C=CCOc1ccc(CNC(C)(C)CO)cc1OCC	none
CCOC(=O)CNC(=O)Nc1nnc(-c2ccc(OCC)cc2)o1	none
COc1ccc(-n2nc(N)c3c(=O)oc(N(C)C)nc32)cc1	none
O=C(Nc1ccc(NC(=O)C2CC2)nc1)c1ccncc1	CYP2C9 inh 56
CCn1cc(C(=O)NCc2cccnc2)c(=O)c2cc(F)c(N3CCN(C(=O)c4ccco4)CC3)cc21	CYP2C9 inh 68.0
Cn1c(=O)n(Cc2ccc(Cl)cc2)c2ccccc21	CYP2C19 inh 76.3
CN(C(=O)c1ccc(S(=O)(=O)NC2CCCC2)cc1)C1CCCCC1	none
COc1cccc(N(CC(=O)NCc2cccnc2)S(C)(=O)=O)c1	none
COc1ccc(NC(=O)c2ccc(C(=O)c3ccccc3)o2)cc1	none
COc1ccccc1CNc1nc2ccccc2n1CCN1CCCCC1	none
Cc1ccccc1NC(=O)C(=O)NCc1ccccn1	CYP2C19 inh 89.4
Cc1ccc(CC(NC(=O)c2ccccc2)C(=O)NCC(=O)O)cc1 (stereo unspecified)	none
CCCCCCOc1ccc(-c2ccc(C#N)cn2)cc1	none
O=C(CN1C(=O)CSC1=O)N1CCc2ccccc2C1	none
CCOc1ccc2nc(NC(=O)CSc3nc4c(c(=O)n(C)c(=O)n4C)n3C(C)C)sc2c1	none
O=c1c2c(-c3cccs3)csc2ncn1-c1ccc(Br)cc1	PostGolgi ctrl 38
COc1ccc(NC(=O)C23CCC(C2)C(C)(C)C3=O)cc1 (stereo unspecified)	none
Cc1nc(CC(=O)O)c(-c2ccccc2)s1	none
COC(=O)C1=C(C)OC(N)=C(C#N)C1c1c(C)nn(-c2ccccc2)c1Cl (stereo unspecified)	CYP2C19 inh 97, CYP2C9 inh 96
COCCn1c(SCC(=O)Nc2ccc3c(c2)OCCO3)nc2c(c1=O)SC(C)C2 (stereo unspecified)	none (no result: CYP2C9 activ, CYP2C19 activ, CYP2C19 inh, CYP2C9 inh)
O=C1CSC(=Nc2cc(Cl)ccc2Cl)N1	CYP2C9 inh 72.2
O=S(=O)(N[C@@H]1C[C@H]2CC[C@@H]1C2)c1cccs1	none
COc1cc(-n2c(=O)c3ccccc3n(Cc3ccccc3)c2=O)cc(OC)c1OC	CYP2C19 inh 62.5
O=C(CSc1nnc(-c2ccco2)o1)NC(=O)C1COc2ccccc2O1 (stereo unspecified)	CYP2C19 inh 61
CCN(CC)C(=O)CSc1nc2cc3c(cc2c(=O)n1Cc1ccc2c(c1)OCO2)OCO3	none
Nc1nc(SCC(=O)NC2CCCC2)[nH]c(=O)c1-c1ccccc1	none
Cc1ccc(C(=O)NCc2ccco2)cc1[N+](=O)[O-]	none
CCOc1ccccc1NC(=O)C1CCN(S(=O)(=O)c2c(C)noc2C)CC1	none
CCN(CC)c1ccc(NC(=O)CSc2nc3ccccc3c(=O)[nH]2)cc1	none
COc1cccc(C2C3(C#N)C(N)=NC(OC)(OC)C23C#N)c1 (stereo unspecified)	none
Cc1cc(C)n2nc(SC(C)C(=O)NCc3ccco3)nc2n1 (stereo unspecified)	none
Cc1nn(Cc2ccccc2)c(Cl)c1C(=O)OCc1nnc(-c2ccccc2)o1	CYP2C19 inh 92.1, CYP2C9 inh 85.7
N#Cc1c(N)nc2c(c1N)CC(=O)N2c1ccccc1-c1ccccc1	CYP2C19 inh 96, CYP2C9 inh 87
Cc1noc(/C=C/N(C)C)c1S(=O)(=O)N1CCC(C(=O)O)CC1	none
CCn1cc(C(=O)NCc2cccc(F)c2)c(=O)c2cc(F)c(N3CCN(C(=O)c4ccco4)CC3)cc21	CYP2C9 inh 83.9
Clc1ccccc1-c1nnc2sc(-c3cccs3)nn12	CYP2C9 inh 61
CN1CCc2c(c3c(n2C)CCN(C)[C@H]3c2ccccc2F)[C@@H]1c1ccccc1F	none
COc1ccc(C2CC2/C(=N/OC(=O)c2cccs2)c2ccccc2)cc1 (stereo unspecified)	CYP2C19 inh 71.0, PostGolgi ctrl 40.2, CYP2C9 inh 93.7
CC(=O)N1c2ccccc2C(C)(c2ccccc2)CC1(C)C (stereo unspecified)	CYP2C19 inh 64, CYP2C9 inh 54
CCOC(=O)C1CCCN(C(=O)Cc2ccc(Cl)cc2)C1 (stereo unspecified)	CYP2C9 inh 76.3
CN(C)S(=O)(=O)Oc1ccsc1C(=O)Nc1ccccc1Cl	CYP2C19 inh 79, CYP2C9 inh 66
CC1=C(C(=O)OCc2ccc3c(c2)OCO3)C(c2ccc(F)cc2)NC(=O)N1 (stereo unspecified)	CYP2C9 inh 52
CN1CCN(C(=O)c2cc3c(C(F)(F)F)nn(C)c3s2)CC1	none
Cc1cc(C)n2c(SCC(=O)Nc3c(C)n(C)n(-c4ccccc4)c3=O)nnc2n1	none
Cc1cccc(N2CN=c3s/c(=C\c4ccncc4)c(=O)n3C2)c1	CYP2C19 inh 59.1
CC(=O)NC(CCS(C)(=O)=O)C(=O)Nc1ccc(F)cc1Cl (stereo unspecified)	none
Clc1ccc(-c2nn3cnnc3s2)c(Cl)c1	CYP2C19 inh 89
CC(=O)c1cc(C#N)c(SCc2ccccc2)nc1C	none
COc1ccc(C(=O)CSc2nnc(Cn3cnc4ccccc43)o2)cc1	none
CC(=O)/C(=N/Nc1cccc(C)c1)N1CCOCC1	CYP2C19 inh 67, CYP2C9 inh 68
CCOc1ccccc1-n1c(COc2ccccc2)nnc1SCC(N)=O	none
Cc1nn(C(C)(C)C)c(OC(=O)c2cccs2)c1S(=O)(=O)c1ccccc1	CYP2C9 inh 87
Cc1cc(C)nc(-n2nc(C)c3c(C(F)(F)F)cc(=O)[nH]c32)n1	CYP2C9 inh 65
O=C(O)c1cccc(NC(=O)C23CC4CC(C2)CC(n2cnc(Cl)n2)(C4)C3)c1	CYP2C19 inh 62, CYP2C9 inh 71
CC(C)Oc1cccc(-c2nnc(SCC(=O)Nc3ccc4c(c3)OCCO4)n2N)c1	CYP2C19 inh 50.3, CYP2C9 inh 70.6
Cc1ccc(CN2CC(C(=O)Nc3ccc(S(=O)(=O)Nc4cc(C)nc(C)n4)cc3)CC2=O)cc1 (stereo unspecified)	PostGolgi ctrl 32.5
